Data from the supplement of paper PMC8728848.
The sample as a whole holds a higher share of the strongest signals than the screen did.

Experiments:
Assay in all cases: glycan array binding signal (z-score within array); higher = stronger binding
[1] = molecular target: Fuc(a1-2)[Gal(a1-3)]Gal(b1-4)GlcNAc(b1-3)Gal(b1-4)Glc; conditions: glycan notation: IUPAC condensed, linker removed
How it was run: (§1)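 Columns mapping to the same glycan were averaged after glycan names were converted to IUPAC-condensed notation. The data come from 3228 arrays in the Consortium for Functional Glycomics database, limited to those with an available protein sequence. Binding is reported as a within-array Z-score averaged across arrays of one protein sequence and across linkers.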

[2] = molecular target: Fuc(a1-3)[Gal(b1-4)]GlcNAc(b1-3)Gal(b1-4)Glc; conditions: glycan notation: IUPAC condensed, linker removed
How it was run: as §1

Gal(b1-4)Glc = conditions: glycan notation: IUPAC condensed, linker removed
How it was run: as §1

[3] = molecular target: Gal(b1-4)GlcNAc(b1-2)Man(a1-3)[Gal(b1-4)GlcNAc(b1-2)Man(a1-6)]Man(b1-4)GlcNAc(b1-4)[Fuc(a1-6)]GlcNAc; conditions: glycan notation: IUPAC condensed, linker removed
How it was run: as §1

[4] = molecular target: Gal(b1-4)GlcNAc(b1-2)Man(a1-3)[Gal(b1-4)GlcNAc(b1-2)Man(a1-6)][GlcNAc(b1-4)]Man(b1-4)GlcNAc(b1-4)[Fuc(a1-6)]GlcNAc; conditions: glycan notation: IUPAC condensed, linker removed
How it was run: as §1

Glc(a1-4)Glc = conditions: glycan notation: IUPAC condensed, linker removed
How it was run: as §1

[5] = molecular target: Glc(a1-6)Glc(a1-4)Glc(a1-4)Glc; conditions: glycan notation: IUPAC condensed, linker removed
How it was run: as §1

[6] = molecular target: Glc(a1-6)Glc(a1-6)Glc(a1-6)Glc(a1-6)Glc(a1-6)Glc(a1-6)Glc(a1-6)Glc; conditions: glycan notation: IUPAC condensed, linker removed
How it was run: as §1

[7] = molecular target: GlcA(b1-3)Gal(b1-4)GlcNAc(b1-3)Gal(b1-4)Glc; conditions: glycan notation: IUPAC condensed, linker removed
How it was run: as §1

[8] = molecular target: GlcNAc(a1-4)Gal(b1-3)[Fuc(a1-2)]Gal; conditions: glycan notation: IUPAC condensed, linker removed
How it was run: as §1

[9] = molecular target: GlcNAc(b1-2)[GlcNAc(b1-4)]Man(a1-3)[GlcNAc(b1-2)[GlcNAc(b1-4)][GlcNAc(b1-6)]Man(a1-6)][GlcNAc(b1-4)]Man(b1-4)GlcNAc(b1-4)GlcNAc; conditions: glycan notation: IUPAC condensed, linker removed
How it was run: as §1

[10] = molecular target: GlcNAc(b1-4)GlcNAc(b1-4)GlcNAc; conditions: glycan notation: IUPAC condensed, linker removed
How it was run: as §1

[11] = molecular target: HexA(a1-3)GalNAc4S(b1-4)IdoA(a1-3)GalNAc4S(b1-4)IdoA(a1-3)GalNAc4S(b1-4)IdoA(a1-3)GalNAc4S(b1-4)IdoA(a1-3)GalNAc4S(b1-4)IdoA(a1-3)GalNAc4S(b1-4)IdoA(a1-3)GalNAc4S; conditions: glycan notation: IUPAC condensed, linker removed
How it was run: as §1

[12] = molecular target: Man(a1-2)Man(a1-3)[Man(a1-2)Man(a1-6)[Man(a1-3)]Man(a1-6)]Man(b1-4)GlcNAc(b1-4)GlcNAc; conditions: glycan notation: IUPAC condensed, linker removed
How it was run: as §1

[13] = molecular target: Man(a1-2)Man(a1-3)[Man(a1-3)[Man(a1-6)]Man(a1-6)]Man(b1-4)GlcNAc(b1-4)GlcNAc; conditions: glycan notation: IUPAC condensed, linker removed
How it was run: as §1

[14] = molecular target: Man(a1-3)[Man(a1-6)]Man(a1-6)[Man(a1-3)]Man; conditions: glycan notation: IUPAC condensed, linker removed
How it was run: as §1

[15] = molecular target: Neu4Ac5Ac(a2-3)Gal(b1-4)Glc; conditions: glycan notation: IUPAC condensed, linker removed
How it was run: as §1

[16] = molecular target: Neu5Ac(a2-3)Gal(b1-4)[Fuc(a1-3)]GlcNAc6S(b1-3)Gal(b1-4)Glc; conditions: glycan notation: IUPAC condensed, linker removed
How it was run: as §1

[17] = molecular target: Neu5Ac(a2-6)Gal(b1-3)GlcNAc(b1-3)[Fuc(a1-3)[Gal(b1-4)]GlcNAc(b1-6)]Gal(b1-4)Glc; conditions: glycan notation: IUPAC condensed, linker removed
How it was run: as §1

Neu5Ac(a2-6)Gal(b1-4)Glc = conditions: glycan notation: IUPAC condensed, linker removed
How it was run: as §1

[18] = molecular target: Neu5Ac(a2-8)Neu5Ac(a2-3)Gal(b1-3)GalNAc(b1-4)[Neu5Ac(a2-3)]Gal(b1-4)Glc; conditions: glycan notation: IUPAC condensed, linker removed
How it was run: as §1

[19] = molecular target: Neu5Ac(a2-8)Neu5Ac(a2-8)Neu5Ac(a2-8)Neu5Ac(a2-8)Neu5Ac; conditions: glycan notation: IUPAC condensed, linker removed
How it was run: as §1

[20] = molecular target: Xyl(a1-6)Glc(b1-4)[Xyl(a1-6)]Glc(b1-4)[Xyl(a1-6)]Glc(b1-4)Glc; conditions: glycan notation: IUPAC condensed, linker removed
How it was run: as §1

[21] = molecular target: Fuc(a1-2)[Gal(a1-3)]Gal(b1-4)[Fuc(a1-3)]GlcNAc; conditions: glycan notation: IUPAC condensed, linker removed; mutation: D325N
How it was run: as §1

[22] = molecular target: Fuc(a1-3)[Gal3S(b1-4)]Glc6S; conditions: glycan notation: IUPAC condensed, linker removed; mutation: D325N
How it was run: as §1

Gal(a1-2)Gal = conditions: glycan notation: IUPAC condensed, linker removed; mutation: D325N
How it was run: as §1

Gal(a1-3)Gal(b1-3)GlcNAc = conditions: glycan notation: IUPAC condensed, linker removed; mutation: D325N
How it was run: as §1

Gal(a1-3)Gal(b1-4)Glc = conditions: glycan notation: IUPAC condensed, linker removed; mutation: D325N
How it was run: as §1

[23] = molecular target: Gal(b1-3)[Neu5Ac(b2-6)]GalNAc; conditions: glycan notation: IUPAC condensed, linker removed; mutation: D325N
How it was run: as §1

[24] = molecular target: Gal(b1-4)GlcNAc(b1-3)Gal(b1-4)[Fuc(a1-3)]GlcNAc(b1-3)Gal(b1-4)[Fuc(a1-3)]GlcNAc; conditions: glycan notation: IUPAC condensed, linker removed; mutation: D325N
How it was run: as §1

[25] = molecular target: Gal(b1-4)GlcNAc(b1-6)Gal(b1-4)GlcNAc(b1-6)GalNAc; conditions: glycan notation: IUPAC condensed, linker removed; mutation: D325N
How it was run: as §1

[26] = molecular target: Gal(b1-4)GlcNAc(b1-6)GalNAc; conditions: glycan notation: IUPAC condensed, linker removed; mutation: D325N
How it was run: as §1

[27] = molecular target: Gal(b1-4)GlcNAc(b1-6)[Gal(b1-3)]GalNAc; conditions: glycan notation: IUPAC condensed, linker removed; mutation: D325N
How it was run: as §1

GlcNAc(b1-3)Gal(b1-4)Glc = conditions: glycan notation: IUPAC condensed, linker removed; mutation: D325N
How it was run: as §1

[28] = molecular target: GlcNAc(b1-6)Gal(b1-4)GlcNAc; conditions: glycan notation: IUPAC condensed, linker removed; mutation: D325N
How it was run: as §1

[29] = molecular target: Man(a1-2)Man(a1-2)Man(a1-3)Man; conditions: glycan notation: IUPAC condensed, linker removed; mutation: D325N
How it was run: as §1

[30] = molecular target: Man(a1-2)Man(a1-3)[Man(a1-2)Man(a1-6)]Man; conditions: glycan notation: IUPAC condensed, linker removed; mutation: D325N
How it was run: as §1

[31] = molecular target: Man(a1-2)Man(a1-3)[Man(a1-2)Man(a1-6)]Man(a1-6)[Man(a1-2)Man(a1-2)Man(a1-3)]Man; conditions: glycan notation: IUPAC condensed, linker removed; mutation: D325N
How it was run: as §1

[32] = molecular target: Man(a1-2)Man(a1-6)[Man(a1-3)]Man(a1-6)[Man(a1-2)Man(a1-2)Man(a1-3)]Man; conditions: glycan notation: IUPAC condensed, linker removed; mutation: D325N
How it was run: as §1

[33] = molecular target: Man(a1-3)[Man(a1-6)]Man(a1-6)[Man(a1-3)]Man(b1-4)GlcNAc(b1-4)GlcNAc; conditions: glycan notation: IUPAC condensed, linker removed; mutation: D325N
How it was run: as §1

[34] = molecular target: Neu5Ac(a2-3)Gal(b1-3)GlcNAc; conditions: glycan notation: IUPAC condensed, linker removed; mutation: D325N
How it was run: as §1

[35] = molecular target: Neu5Ac(a2-3)Gal(b1-4)[Fuc(a1-3)]GlcNAc(b1-3)Gal(b1-4)GlcNAc; conditions: glycan notation: IUPAC condensed, linker removed; mutation: D325N
How it was run: as §1

[36] = molecular target: Neu5Ac(a2-3)GalNAc(b1-4)GlcNAc; conditions: glycan notation: IUPAC condensed, linker removed; mutation: D325N
How it was run: as §1

Neu5Ac(a2-6)Gal = conditions: glycan notation: IUPAC condensed, linker removed; mutation: D325N
How it was run: as §1

Neu5Ac(a2-6)GalNAc = conditions: glycan notation: IUPAC condensed, linker removed; mutation: D325N
How it was run: as §1

[37] = molecular target: Neu5Ac(a2-8)Neu5Ac(a2-8)Neu5Ac; conditions: glycan notation: IUPAC condensed, linker removed; mutation: D325N
How it was run: as §1

B1: CLECSF8 (Mus musculus), Q9Z2H6 (protein)
chain: HYFLRWTRGSVVKLSDYHTRVTCIREEPQPGATGGTWTCCPVSWRAFQSNCYFPLNDNQTWHESERNCSGMSSHLVTINTEAEQNFVTQLLDKRFSYFLGLADENVEGQWQWVDKTPFNPHTVFWEKGESNDFMEEDCVVLVHVHEKWVWNDFPCHFEVRRICKLPGITFNWKPSK
[1]
  glycan array binding signal (z-score): -0.424
[2]
  glycan array binding signal (z-score): -0.424
Gal(b1-4)Glc
  glycan array binding signal (z-score): -0.424
[3]
  glycan array binding signal (z-score): -0.424
[4]
  glycan array binding signal (z-score): -0.424
Glc(a1-4)Glc
  glycan array binding signal (z-score): 0.06
[5]
  glycan array binding signal (z-score): 3.29
[6]
  glycan array binding signal (z-score): 1.5
[7]
  glycan array binding signal (z-score): 3.5
[8]
  glycan array binding signal (z-score): -0.424
[9]
  glycan array binding signal (z-score): -0.424
[10]
  glycan array binding signal (z-score): 1.74
[11]
  glycan array binding signal (z-score): 0.136
[12]
  glycan array binding signal (z-score): -0.424
[13]
  glycan array binding signal (z-score): -0.424
[14]
  glycan array binding signal (z-score): 4.16
[15]
  glycan array binding signal (z-score): 0.312
[16]
  glycan array binding signal (z-score): -0.424
[17]
  glycan array binding signal (z-score): -0.424
Neu5Ac(a2-6)Gal(b1-4)Glc
  glycan array binding signal (z-score): -0.424
[18]
  glycan array binding signal (z-score): 9.51
[19]
  glycan array binding signal (z-score): 1.77
[20]
  glycan array binding signal (z-score): 3.32

B2: Surfactant Protein D (Human); Neck + Carbohydrate Recognition Domain (NCRD) (Homo sapiens) (protein)
chain: MLLFLLSALVLLTQPLGYLEAEMKTYSHRTMPSACTLVMCSSVESGLPGRDRDGREGPRGEKGDPGLPGAAGQAGMPGQAGPVGPKGDNGSVGEPGPKGDTGPSGPPGPPGVPGPAGREGALGKQGNIGPQGKPGPKGEAGPKGEVGAPGMQGSAGARGLAGPKGERGVPGERGVPGNTGAAGSAGAMGPQGSPGARGPPGLKGDKGIPGDKGAKGESGLPDVASLRQQVEALQGQVQHLQAAFSQYKKVELFPNGQSVGEKIFKTAQFVKPFTEAQLLCTQAGGQLASPRSAAENAALQQLVVAKNEAAFLSMTDSKTEGKFTYPTGESLVYSNWAPGEPNDNGGSEDCVEIFTNGKWNDRACGEKRLVVCEF
[21]
  glycan array binding signal (z-score): -0.1
[22]
  glycan array binding signal (z-score): -0.117
Gal(a1-2)Gal
  glycan array binding signal (z-score): -0.109
Gal(a1-3)Gal(b1-3)GlcNAc
  glycan array binding signal (z-score): -0.169
Gal(a1-3)Gal(b1-4)Glc
  glycan array binding signal (z-score): -0.123
[23]
  glycan array binding signal (z-score): -0.139
[24]
  glycan array binding signal (z-score): -0.105
[25]
  glycan array binding signal (z-score): -0.132
[26]
  glycan array binding signal (z-score): -0.138
[27]
  glycan array binding signal (z-score): -0.128
GlcNAc(b1-3)Gal(b1-4)Glc
  glycan array binding signal (z-score): -0.118
[28]
  glycan array binding signal (z-score): -0.138
[29]
  glycan array binding signal (z-score): 2.18
[30]
  glycan array binding signal (z-score): 1.77
[31]
  glycan array binding signal (z-score): 9.38
[32]
  glycan array binding signal (z-score): 8.54
[14]; mutation: D325N
  glycan array binding signal (z-score): 11.2
[33]
  glycan array binding signal (z-score): 0.338
[34]
  glycan array binding signal (z-score): -0.127
[35]
  glycan array binding signal (z-score): -0.114
[36]
  glycan array binding signal (z-score): -0.148
Neu5Ac(a2-6)Gal
  glycan array binding signal (z-score): -0.148
Neu5Ac(a2-6)Gal(b1-4)Glc; mutation: D325N
  glycan array binding signal (z-score): -0.153
Neu5Ac(a2-6)GalNAc
  glycan array binding signal (z-score): -0.129
[37]
  glycan array binding signal (z-score): -0.163
